The source of these data is PubChem BioAssay (NCATS).

Assay [1] is described as follows: Cell Viability - Jurkat (AID 426;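 active = dose-dependent loss of cell ATP signal giving a full or clear fitted curve, ranked by lower potency value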;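 also: potency is read from the fitted curve at half-maximal effect; cells exposed to compound for 40 hours at 37 °C before ATP read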). The note with it: qHTS. A digest of the protocol: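 Seed 5000 Jurkat E6-1 cells/well; add compound; incubate 40 hr at 37 °C; add CellTiter-Glo; wait 20 min at room temperature; read luminescence. Fit concentration-response with Hill equation for AC50.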
For orientation: In qHTS, concentration-response curves come from the screen itself.

Assay [2] addresses Cytochrome P450 3A4 (Homo sapiens) (UniProt P08684). In words: qHTS Assay for Inhibitors and Substrates of Cytochrome P450 3A4 (AID 884). Also: % is scaled to controls: 0 for no effect and ±100 for the full control effect; nearly all actives have a fitted effect of over 50% in size. Particulars: recombinant CYP3A4, Luciferin-PPXE luminescence; series mostly up to 57.1 µM. In a few lines:
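20 nM human CYP3A4 with 25 uM Luciferin-PPXE (at KM) in 200 mM KPO4, preincubated 10 min with compound; NADPH regeneration started a 60 min RT reaction. Luciferin detected by luminescence, normalized to 57 uM ketoconazole as full inhibition.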

A short description of assay [3]: MultiTox-Fluor Cytotoxicity Assay - LYMP1-002 - Dead Cells (AID 960). Also: nearly all actives have a fitted effect of over 60% in size. Also: potency is read from the fitted curve at half-maximal effect. The note with it: LYMP1-002 lymphoblastoid cells, dead-cell protease fluorescence; series mostly up to 46.1 µM. A digest of the protocol:
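Acute cytotoxicity in a human lymphoblastoid line is scored as rising dead-cell protease signal after 16 hr exposure at 37 C, measured fluorometrically (485/520).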

Assay [4] in a line: Cell Viability - LYMP1-003 - Assay at 24 hr (AID 963).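 Also: plate controls were DMSO only for no effect and tetraoctylammonium bromide positive control for full effect.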 The note with it: LYMP1-003 lymphoblastoid cell viability; series mostly up to 92.2 µM. In a few lines: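 Acute toxicity in LYMP1-003 lymphoblastoid cells: 24 hr compound treatment at 37 C, ATP measured with CellTiter-Glo after 30 min at room temperature. AC50 derived by fitting the Hill equation to qHTS titrations.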
Assay [5] in a line: Cell Viability - LYMP2-013 (AID 970).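 Also: cells exposed to compound for 24 h at 37 °C; nearly all actives have a fitted effect of over 55% in size.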 Also: potency is read from the fitted curve at half-maximal effect. The note with it: LYMP2-013 lymphoblastoid cells viability; series mostly up to 92.2 µM. In a few lines:
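Acute toxicity was measured in human lymphoblastoid cells (2500/well) exposed to compound titrations for 24 hr, with ATP luminescence (CellTiter-Glo) as read-out and AC50 fitted by Hill equation.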

Assay [6] deals with Peroxisome proliferator-activated receptor gamma (Homo sapiens) (UniProt P37231). The assay is described as follows: qHTS assay for small molecule agonists of peroxisome proliferator-activated receptor gamma signaling (AID 588536; active = well fitted curve in the direction sought with a large enough effect in the signal ratio, with a control signal flat, not every such curve was filed as active; the % refers to the signal ratio;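 also: 0% = DMSO basal wells and 100% = rosiglitazone at 2 µM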). Particulars: HEK293 PPARg-UAS-bla, beta-lactamase ratio, 16 h, percent of rosiglitazone response, DMSO as zero; series mostly up to 76.7 µM. In a few lines:
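GeneBLAzer PPAR-gamma-UAS-bla HEK293 cells in 1% charcoal/dextran-treated FBS medium were treated 16 h at 37 C with compounds. Beta-lactamase activity was read by CCF4 ratio (460/530 nm). Response was normalized to 2 uM rosiglitazone (100%) and DMSO, then Hill-fitted for EC50 and efficacy.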

Assay [7] addresses Thyroid hormone receptor beta (Homo sapiens) (UniProt P10828). The assay is described as follows: qHTS assay for small molecule agonists of thyroid hormone receptor beta signaling (AID 588545; calls by dose curve;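 also: 0% = DMSO only and 100% = 10 nM T3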). Particulars: TR-UAS-bla GripTite HEK 293, beta-lactamase ratio, agonist mode, 18 h; series mostly up to 76.7 µM. A digest of the protocol: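 TR-UAS-bla-GripTite HEK 293 cells in medium with 2% charcoal/dextran FBS, 0.1 mM NEAA and 1 mM sodium pyruvate were treated with titrated compounds for 18 hrs at 37 C. Beta-lactamase reporter was read with CCF4 dye (ex 405, em 460/530 nm); EC50 from Hill fits.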

For assay [8], the target named is Voltage-gated inwardly rectifying potassium channel KCNH2 (Homo sapiens) (UniProt Q12809). In words: qHTS Assay for Small Molecule Inhibitors of the Human hERG Channel Activity (AID 588834).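 Also: top concentration of the series differs between compounds; % is scaled to controls: 0 for no effect and ±100 for the full control effect; lower thallium flux fluorescence means stronger hERG block; nearly all actives have a fitted effect of over 50% in size.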 Particulars: U2OS BacMam hERG, FluxOR thallium flux fluorescence; series mostly up to 92.2 µM. A digest of the protocol: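 hERG-BacMam U2OS, 2000 cells/well; 0.7X FluxOR loading 1 hr RT dark; cpd ~10 min 37 °C; stim buffer; FDSS fluorescence 2 min @ 1 s; AC50 Hill fit.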
Sequence of Voltage-gated inwardly rectifying potassium channel KCNH2 (Homo sapiens) (Q12809 whole entry, looked up): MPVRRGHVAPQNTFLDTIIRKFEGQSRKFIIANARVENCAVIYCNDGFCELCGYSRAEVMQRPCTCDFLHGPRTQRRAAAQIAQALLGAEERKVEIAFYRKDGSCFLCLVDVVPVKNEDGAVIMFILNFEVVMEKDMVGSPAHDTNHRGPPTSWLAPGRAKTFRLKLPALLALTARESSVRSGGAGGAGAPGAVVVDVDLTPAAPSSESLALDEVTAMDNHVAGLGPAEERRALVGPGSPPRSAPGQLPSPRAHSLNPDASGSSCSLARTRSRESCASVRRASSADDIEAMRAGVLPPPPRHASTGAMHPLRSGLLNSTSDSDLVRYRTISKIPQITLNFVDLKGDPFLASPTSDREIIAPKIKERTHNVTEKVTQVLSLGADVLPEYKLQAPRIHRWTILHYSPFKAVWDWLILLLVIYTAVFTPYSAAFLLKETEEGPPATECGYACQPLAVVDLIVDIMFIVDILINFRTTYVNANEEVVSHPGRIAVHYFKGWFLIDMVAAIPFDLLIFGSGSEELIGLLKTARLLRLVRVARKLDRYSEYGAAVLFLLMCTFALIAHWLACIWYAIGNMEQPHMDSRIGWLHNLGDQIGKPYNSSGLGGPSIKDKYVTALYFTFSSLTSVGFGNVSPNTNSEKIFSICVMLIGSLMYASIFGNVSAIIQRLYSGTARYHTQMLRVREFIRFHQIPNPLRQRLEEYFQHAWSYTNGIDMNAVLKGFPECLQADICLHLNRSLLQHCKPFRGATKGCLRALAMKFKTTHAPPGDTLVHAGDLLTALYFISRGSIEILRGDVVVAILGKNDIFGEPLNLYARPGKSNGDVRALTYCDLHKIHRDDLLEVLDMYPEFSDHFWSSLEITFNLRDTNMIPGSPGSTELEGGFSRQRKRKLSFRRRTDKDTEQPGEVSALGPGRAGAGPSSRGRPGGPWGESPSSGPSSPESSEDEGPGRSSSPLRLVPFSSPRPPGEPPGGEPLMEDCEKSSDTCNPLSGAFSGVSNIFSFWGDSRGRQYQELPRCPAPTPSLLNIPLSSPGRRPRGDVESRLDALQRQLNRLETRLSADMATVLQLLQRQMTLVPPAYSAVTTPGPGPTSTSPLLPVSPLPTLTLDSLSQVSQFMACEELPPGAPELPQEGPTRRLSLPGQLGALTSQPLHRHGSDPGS

A short description of assay [9]: qHTS assay for small molecule activators of the p53 signaling pathway (AID 651743; active = well fitted activation curve with a large enough effect in the signal ratio, not every such curve was filed as active; the % refers to the signal ratio; also: % of control where 0% means no effect). Particulars: HCT-116 p53RE-bla, beta-lactamase FRET ratio, 16 h; activation: stronger effect = higher value. A digest of the protocol: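 Screen for p53 pathway agonists uses stably transfected p53RE-bla HCT-116 cells, 4,000 per well, treated 16 h at 37 C with compounds in DMSO.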
In assay [10] the target is Tumor necrosis factor (Homo sapiens) (UniProt P01375). The assay is described as follows: qHTS assay to identify small molecules that stimulate Tumor Necrosis Factor-alpha (TNF-alpha) secretion (AID 651757; active = well fitted curve in the direction sought with a large enough effect in the signal ratio; the % refers to the signal ratio; also: 0% is about no effect). The note with it: Human cells, HTRF 665/615 ratio; series mostly up to 92.2 µM. A digest of the protocol: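 Secreted TNF-alpha from compound-treated THP-1 cells (17 hrs, 37 C) was quantified with a homogeneous time-resolved fluorescence antibody assay.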
Sequence of Tumor necrosis factor (Homo sapiens) (P01375 whole entry, looked up): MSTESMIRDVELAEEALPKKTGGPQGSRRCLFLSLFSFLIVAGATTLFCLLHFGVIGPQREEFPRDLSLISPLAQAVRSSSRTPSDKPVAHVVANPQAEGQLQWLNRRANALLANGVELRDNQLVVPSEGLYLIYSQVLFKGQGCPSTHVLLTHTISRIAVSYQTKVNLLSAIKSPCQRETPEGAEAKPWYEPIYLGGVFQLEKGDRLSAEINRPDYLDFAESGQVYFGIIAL

A short description of assay [11]: qHTS assay for small molecule activators of the human pregnane X receptor (PXR) signaling pathway (AID 720659; call rule not given here; also: 0% is about no effect). Particulars: DPX-2 HepG2 CYP3A4-luciferase, 24 h; series mostly up to 92.3 µM.
Assay [12] in a line: Cell Viability - NIH 3T3 (AID 541).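 Also: cells exposed to compound for 40 hours; plate controls were DMSO alone for no effect and tamoxifen positive control for full effect; nearly all actives have a fitted effect of over 25% in size.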 The note with it: NIH 3T3 cell viability, qHTS; activity change, negative = cytotoxicity: at 92.2 µM (top of the series). In a few lines: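 AC50 values reflect concentration-dependent loss of intracellular ATP in NIH 3T3 cells after 40 hr treatment in complete culture medium, quantified by luciferase-based luminescence.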
Assay [13] can be described thus: Cellular Toxicity (caspase-3) SK-N-SH (AID 661).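 Also: 0% = DMSO basal and 100% = 10 µM staurosporine.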 The note with it: SK-N-SH caspase-3 activation, qHTS, DMSO as zero, staurosporine as full; series mostly up to 91.7 µM. In a few lines: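 Caspase 3/7 activation is measured as a luminescence increase from aminoluciferin released by substrate cleavage in SK-N-SH cells after 16 hr compound treatment; values are AC50 from concentration-response curves.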

Assay [14] is described as follows: qHTS assay for small molecule antagonists of peroxisome proliferator-activated receptor delta signaling (AID 588535; active = well fitted inhibition curve with a large enough effect in the signal ratio, with a control signal flat, not every such curve was filed as active; the % refers to the signal ratio;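 as to max response: cells co-treated with a PPAR-delta agonist as stimulator during compound exposure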). Particulars: HEK293T PPARd-UAS-bla, beta-lactamase FRET ratio, 18 h; 460 nm channel. In a few lines:
(§1)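 Cell-based beta-lactamase assay in antagonist mode: 4000 HEK293T PPAR-delta-UAS-bla cells per well, 5 hr preincubation then 18 hr compound incubation at 37 C. IC50 obtained by Hill equation fitting.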

The target of assay [15] is Peroxisome proliferator-activated receptor delta (Homo sapiens) (UniProt Q03181). The assay is described as above. Particulars: HEK293T PPARd-UAS-bla, beta-lactamase FRET ratio, 18 h; series mostly up to 76.7 µM. A digest of the protocol:
as §1

Assay [16] is described as follows: qHTS assay for small molecule agonists of the antioxidant response element (ARE) signaling pathway (AID 651741; active = well fitted activation curve with a large enough effect in the signal ratio; the % refers to the signal ratio; also: potency is read from the fitted curve at half-maximal effect; as to activation: % of control where 0% means no effect). The note with it: HepG2 ARE-bla reporter, beta-lactamase FRET ratio, 16 h; series mostly up to 96 µM. A digest of the protocol:
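Seeding 2,000 ARE-bla HepG2 cells per well preceded a 5 h incubation at 37 C/5% CO2 and a 16 h compound exposure at 37 C. Beta-lactamase reporter activity was then quantified by fluorescence after 2 h with LiveBLAzer B/G FRET substrate.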

Assay [17] in a line: qHTS assay for small molecule disruptors of the mitochondrial membrane potential - 1 hr assay (AID 651754; calls by dose curve; also: % is scaled to controls: 0 for no effect and ±100 for the full control effect; nearly all actives have a fitted effect of over 35% in size). The note with it: series mostly up to 92.2 µM. In a few lines: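 Steps: seed HepG2 cells and let attach overnight; pin-transfer compound or vehicle; incubate 1 hr at 37C; add Mito-MPS dye for 30 min; read two-channel fluorescence for monomer and aggregate forms.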
Assay [18] deals with Nuclear receptor ROR-gamma (Homo sapiens) (UniProt P51449). In words: qHTS assay for small molecule antagonists of the retinoid-related orphan receptor gamma (ROR-gamma) signaling pathway (AID 651802).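 Also: CHO cells with doxycycline-induced ROR-gamma expression; luciferase reporter luminescence driven by ROR response element; % is scaled to controls: 0 for no effect and ±100 for the full control effect; nearly all actives have a fitted effect of over 60% in size.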 The note with it: ROR-gamma antagonist cell reporter assay; series mostly up to 92.2 µM. A digest of the protocol:
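Antagonism is scored as a fall in luminescence from a RORE-luciferase reporter in CHO cells expressing ROR under a TET-inducible promoter, measured 16hr after doxycycline induction in the presence of compound.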

Assay [19] has as its target Vitamin D3 receptor (Homo sapiens) (UniProt P11473). In words: qHTS assay for small molecule antagonists of vitamin D receptor signaling (AID 588541; calls by dose curve;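 also: receptor activated by calcitriol during compound treatment; % is scaled to controls: 0 for no effect and ±100 for the full control effect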). Particulars: HEK293T VDR-UAS-bla, beta-lactamase ratio, antagonist mode; series mostly up to 76.7 µM. A digest of the protocol: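 Antagonist-mode beta-lactamase reporter assay: HEK293T VDR-UAS-bla cells were exposed to titrated compound alongside 1-alpha,25-dihydroxyvitamin D3 at 3 nM final for 16 h. Values were normalized to the 50 nM agonist control and DMSO basal, with IC50 and efficacy from Hill equation fits.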

Assay [20] shares this target. In words: qHTS assay for small molecule agonists of vitamin D receptor signaling (AID 588543; calls by dose curve;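 also: 0% = DMSO basal and 100% = reference agonist control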). The note with it: HEK293T VDR-UAS-bla, beta-lactamase ratio, 16 h; series mostly up to 76.8 µM. A digest of the protocol: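 Reporter cells (HEK293T, VDR-UAS-bla) were seeded in medium with 2% charcoal-stripped serum and incubated 5 h, then compounds in concentration series were added for 16 h at 37 °C. Stimulation was scaled between DMSO basal and 50 nM 1α,25-dihydroxyvitamin D3.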

“And” between values parts separate entries of the source, which are not always exact repeats. Identical values can stand only once. Inconclusive results are not listed. Some structures have more than one record in an assay (separate samples or runs), and their calls can disagree. The source made the active and inactive calls. Unless noted, calls follow the shape of the dose curve; as a rule, active = well fitted curve in the direction sought with a large enough effect; inconclusive = small, poorly fitted or top-dose-only effect, or another doubt; inactive = no such curve, though single readings can be large; an effect the other way counts as inactive or inconclusive. A value given as a limit tells only on which side of the number the result lay.

Sequence of Nuclear receptor ROR-gamma (Homo sapiens) (P51449 whole entry, looked up): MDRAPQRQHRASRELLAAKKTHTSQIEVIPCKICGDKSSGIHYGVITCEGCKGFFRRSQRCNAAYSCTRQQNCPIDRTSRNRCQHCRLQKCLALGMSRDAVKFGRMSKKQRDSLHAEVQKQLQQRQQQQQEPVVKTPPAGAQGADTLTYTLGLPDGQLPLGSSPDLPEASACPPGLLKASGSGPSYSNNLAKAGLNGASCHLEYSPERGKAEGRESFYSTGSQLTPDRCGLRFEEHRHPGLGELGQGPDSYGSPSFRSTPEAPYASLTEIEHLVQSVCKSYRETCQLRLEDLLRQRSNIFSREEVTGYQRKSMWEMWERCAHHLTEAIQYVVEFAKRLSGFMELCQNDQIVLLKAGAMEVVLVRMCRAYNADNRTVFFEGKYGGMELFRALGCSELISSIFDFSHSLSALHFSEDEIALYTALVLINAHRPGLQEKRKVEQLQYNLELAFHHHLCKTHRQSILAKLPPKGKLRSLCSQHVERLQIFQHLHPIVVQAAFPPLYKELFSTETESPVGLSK
Sequence of Vitamin D3 receptor (Homo sapiens) (P11473 whole entry, looked up): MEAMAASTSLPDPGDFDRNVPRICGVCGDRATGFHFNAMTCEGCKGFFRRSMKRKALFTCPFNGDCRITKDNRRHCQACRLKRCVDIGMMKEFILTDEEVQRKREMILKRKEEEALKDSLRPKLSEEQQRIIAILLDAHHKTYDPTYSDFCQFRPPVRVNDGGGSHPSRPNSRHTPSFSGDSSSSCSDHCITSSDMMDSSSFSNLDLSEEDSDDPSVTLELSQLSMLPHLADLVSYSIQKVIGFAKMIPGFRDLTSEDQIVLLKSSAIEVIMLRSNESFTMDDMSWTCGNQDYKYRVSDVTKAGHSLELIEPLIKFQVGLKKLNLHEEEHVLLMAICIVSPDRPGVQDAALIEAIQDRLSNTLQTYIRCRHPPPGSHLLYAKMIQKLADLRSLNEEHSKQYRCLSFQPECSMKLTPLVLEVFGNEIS
Sequence of Peroxisome proliferator-activated receptor delta (Homo sapiens) (Q03181 whole entry, looked up): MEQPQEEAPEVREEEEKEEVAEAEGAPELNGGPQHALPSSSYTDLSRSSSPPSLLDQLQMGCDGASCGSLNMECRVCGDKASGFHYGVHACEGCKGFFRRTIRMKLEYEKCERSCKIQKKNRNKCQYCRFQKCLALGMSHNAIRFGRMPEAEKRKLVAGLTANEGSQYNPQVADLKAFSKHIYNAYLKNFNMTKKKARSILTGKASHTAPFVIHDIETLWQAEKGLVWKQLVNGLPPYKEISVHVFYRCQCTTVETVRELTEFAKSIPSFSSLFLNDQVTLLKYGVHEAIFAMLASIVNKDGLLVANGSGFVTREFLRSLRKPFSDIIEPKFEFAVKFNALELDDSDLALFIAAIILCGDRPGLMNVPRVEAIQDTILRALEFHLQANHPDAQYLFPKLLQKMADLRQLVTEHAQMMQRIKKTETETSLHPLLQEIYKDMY
Sequence of Peroxisome proliferator-activated receptor gamma (Homo sapiens) (P37231 whole entry, looked up): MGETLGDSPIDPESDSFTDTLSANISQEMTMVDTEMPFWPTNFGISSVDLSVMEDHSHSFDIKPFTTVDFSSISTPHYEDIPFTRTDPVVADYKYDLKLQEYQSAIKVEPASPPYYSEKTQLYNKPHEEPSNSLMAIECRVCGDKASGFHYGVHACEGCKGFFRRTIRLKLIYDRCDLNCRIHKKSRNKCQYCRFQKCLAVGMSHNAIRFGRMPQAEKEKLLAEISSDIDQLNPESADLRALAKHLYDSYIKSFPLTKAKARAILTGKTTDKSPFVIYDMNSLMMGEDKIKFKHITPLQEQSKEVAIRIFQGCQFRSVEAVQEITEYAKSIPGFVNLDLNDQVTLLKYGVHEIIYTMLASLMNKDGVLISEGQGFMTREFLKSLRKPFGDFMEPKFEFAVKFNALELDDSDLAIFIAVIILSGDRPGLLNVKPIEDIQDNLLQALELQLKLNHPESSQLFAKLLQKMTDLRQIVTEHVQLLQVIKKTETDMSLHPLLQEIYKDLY
Sequence of Thyroid hormone receptor beta (Homo sapiens) (P10828 whole entry, looked up): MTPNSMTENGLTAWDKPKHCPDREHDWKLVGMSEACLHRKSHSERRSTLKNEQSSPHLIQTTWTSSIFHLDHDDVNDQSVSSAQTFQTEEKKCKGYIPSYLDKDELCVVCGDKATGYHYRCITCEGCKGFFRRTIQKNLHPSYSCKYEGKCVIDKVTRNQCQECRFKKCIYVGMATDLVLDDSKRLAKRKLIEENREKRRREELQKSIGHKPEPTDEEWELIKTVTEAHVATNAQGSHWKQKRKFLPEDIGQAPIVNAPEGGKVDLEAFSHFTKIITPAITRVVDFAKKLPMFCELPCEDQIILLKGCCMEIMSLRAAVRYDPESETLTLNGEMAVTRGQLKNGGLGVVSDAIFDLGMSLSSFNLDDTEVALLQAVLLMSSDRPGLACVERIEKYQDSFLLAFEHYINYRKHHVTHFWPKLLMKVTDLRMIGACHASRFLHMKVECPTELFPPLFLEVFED
Sequence of Cytochrome P450 3A4 (Homo sapiens) (P08684 whole entry, looked up): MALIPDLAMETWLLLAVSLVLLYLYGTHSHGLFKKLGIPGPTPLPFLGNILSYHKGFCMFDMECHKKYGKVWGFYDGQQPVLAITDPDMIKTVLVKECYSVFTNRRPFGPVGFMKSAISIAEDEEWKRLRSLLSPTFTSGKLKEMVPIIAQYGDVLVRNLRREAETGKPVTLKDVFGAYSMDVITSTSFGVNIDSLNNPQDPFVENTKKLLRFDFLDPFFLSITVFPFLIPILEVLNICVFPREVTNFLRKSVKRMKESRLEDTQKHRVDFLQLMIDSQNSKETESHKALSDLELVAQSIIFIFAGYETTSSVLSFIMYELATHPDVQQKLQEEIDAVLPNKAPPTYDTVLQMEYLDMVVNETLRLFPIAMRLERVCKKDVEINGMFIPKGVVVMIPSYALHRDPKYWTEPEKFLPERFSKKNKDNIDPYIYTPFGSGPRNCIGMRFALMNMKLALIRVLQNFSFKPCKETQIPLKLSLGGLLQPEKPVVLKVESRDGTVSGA

With `CC(=O)OC(C(=O)c1ccccc1)c1ccccc1` (stereo not drawn), the Potency in assay [1] is > 92 µM (inactive). Further, the Potency result in assay [2], in assay [3], in assay [4], in assay [5], in [7] and in assay [8] was “inactive” each time. Moreover, the Potency result in [10] is “inactive”. In addition, the result in [6] and in assay [11] was inactive. Further, the activation in assay [9] is -2.72% (inactive).

With `c1ccc2ncccc2c1`, the Potency in [1] is > 92 µM (inactive). The activity change, negative = cytotoxicity in assay [12] is -0.00606% (inactive). Further, the compound was classed as inactive in [13], in assay [15], in [6] and in [11]. Moreover, the Potency entry in assay [3], in assay [4], in assay [5], in assay [7], in assay [8] and in [16] was “inactive” throughout. In addition, the Potency entry in assay [17], in [10] and in assay [18] was “inactive” in each case. In assay [14], the max response stood at 41.8%. The activation in assay [9] is -4.75% (inactive).

In the case of `OC1CCCCC1`, the Potency in [1] is > 92 µM (inactive). The activity change, negative = cytotoxicity in assay [12] is -12.6% (inactive). In addition, the compound was classed as inactive in assay [13], in [15], in [6] and in assay [11]. Further, the Potency entry in [2], in assay [3], in assay [4], in [5], in [19] and in [20] was “inactive” in each case. The Potency result in assay [7], in [8], in assay [16], in [10] and in [18] was “inactive” throughout. Further, the max response in assay [14] was found to be 23.6%. Also, the activation in assay [9] is -2.93% (inactive).

On to `COc1ccc([N+](=O)[O-])cc1N`, for which the values for the Potency in [1] and in assay [16] were > 92 µM (inactive) and 30.6 µM (active), respectively. In addition, the activity change, negative = cytotoxicity in [12] was -29.6% (inactive). The call in assay [13], in [15], in [6] and in [11] was inactive. Also, the Potency entry in assay [2], in [3], in assay [4], in [5], in assay [19] and in assay [20] was “inactive” each time. The Potency entry in assay [7], in assay [8], in assay [17] and in assay [18] was “inactive” in each case. In assay [14], the max response was 74.5% and 5.37%. Further, the activation in assay [9] was -2.91% (inactive) and -2.52% (inactive).

`c1c[nH]cn1`: the Potency in assay [1] was > 92 µM (inactive). In [12], the activity change, negative = cytotoxicity was -10% (inactive). For the same compound, the Potency result in assay [2], in [3], in [4], in assay [19], in assay [20] and in assay [7] was “inactive” throughout. Further, the Potency entry in [8], in assay [16], in assay [17] and in assay [10] was “inactive” in each case. The max response in assay [14] is 30.3%. Besides, the outcome in assay [15], in [6] and in [11] was inactive. For the same compound, in assay [9], the activation is -1.43% (inactive).

With `Cc1ccc(S(N)(=O)=O)cc1`, the Potency was > 92 µM (inactive) in assay [1]; “inactive and 68.6 µM (active)” in [16]. Moreover, the compound was classed as inactive in assay [13], in assay [15], in [6] and in assay [11]. For the same compound, the Potency entry in [2], in assay [3], in assay [4], in assay [5], in assay [19] and in assay [20] was “inactive” throughout. In addition, the Potency entry in assay [7], in [8] and in [17] was “inactive” each time. Further, the max response in assay [14] is 10.9% and 2.08%. Besides, in [9], the activation is -4.8% (inactive) and 0.0231% (inactive).

For `c1cc2c3c(c1)ccc1cccc(c13)C2`, in [1], the Potency is > 92 µM (inactive). Moreover, the activity change, negative = cytotoxicity in [12] was -13.2% (inactive). Further, the outcome in assay [13], in assay [15] and in [11] was inactive. The Potency result in assay [3], in [5], in assay [19], in [20], in assay [7] and in assay [8] was “inactive” throughout. The Potency result in assay [17], in [10] and in [18] was “inactive” each time. Also, in [14], the max response was 4.88%. Also, in [9], the activation was -4.21% (inactive).

In the case of `C=C1CC[C@H](O)C/C1=C/C=C1\CCC[C@]2(C)[C@@H]([C@H](C)CCCC(C)C)CC[C@@H]12`, the Potency in [1] was 27.5 µM (active); in assay [3], 31.6 µM (active); in assay [5], 50.1 µM (active). For the same compound, the Potency result in assay [7], in [8], in assay [17] and in assay [10] was “inactive” each time.
